From the supplement of paper PMC10849652
The full data set covers some 8,800 targets. This sample favours those with a hit. About 0.5% of all pairs of compound and target were hits.

Assays:
Assay in all cases: log2 fold change, soluble protein after heating vs DMSO (PISA); higher = thermal stabilisation; K562 lysate, 10 uM; active = over 0.2 and 3.5 SD of the protein, either way, in both replicates (recomputed)
[1] = compound: C1=CC=C(C=C1)[C@H](COC2=CC3=C(C=C2)NC(=O)N3)NC(=O)C4=CC=CN(C4=O)CC5=CC(=C(C=C5)F)F
Method in brief: (§1)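 A 30 min treatment with 10 μM compound was applied to crude K562 extract at 1 mg/mL protein in PBS pH 7.4 with 1 mM MgCl2. Heating for 3 min spanned 48°C-58°C, after which aliquots were pooled, adjusted to 0.5% NP-40 at 4°C and spun at 21,000xg for 90 min. TMTpro 16plex LC-MS/MS of the supernatant, with channel sums equalised, gave values recorded as log-two fold change in thermal stability against solvent controls, from duplicates.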

[2] = compound: CC1=C(SC2=C1C(=N[C@H](C3=NN=C(N32)C)CC(=O)N)C4=CC=C(C=C4)Cl)C
Method in brief: as §1

[3] = compound: CC1=C2C(=CC=C1)N=C(N(C2=O)C3=CC=CC=C3C)CN4C=NC5=C(N=CN=C54)N
Method in brief: as §1

[4] = compound: Cc1sc2c(c1C)C(c1ccc(Cl)cc1)=N[C@@H](CC(=O)OC(C)(C)C)c1nnc(C)n1-2
Method in brief: as §1

[5] = compound: c1ccc([C@@H]2C[C@H]2NC2CCNCC2)cc1
Method in brief: as §1

Measured: log2 fold change

SMG5 (UniProt Q9UPR3)
Chain of UniProt Q9UPR3 (Q9UPR3 whole entry, looked up): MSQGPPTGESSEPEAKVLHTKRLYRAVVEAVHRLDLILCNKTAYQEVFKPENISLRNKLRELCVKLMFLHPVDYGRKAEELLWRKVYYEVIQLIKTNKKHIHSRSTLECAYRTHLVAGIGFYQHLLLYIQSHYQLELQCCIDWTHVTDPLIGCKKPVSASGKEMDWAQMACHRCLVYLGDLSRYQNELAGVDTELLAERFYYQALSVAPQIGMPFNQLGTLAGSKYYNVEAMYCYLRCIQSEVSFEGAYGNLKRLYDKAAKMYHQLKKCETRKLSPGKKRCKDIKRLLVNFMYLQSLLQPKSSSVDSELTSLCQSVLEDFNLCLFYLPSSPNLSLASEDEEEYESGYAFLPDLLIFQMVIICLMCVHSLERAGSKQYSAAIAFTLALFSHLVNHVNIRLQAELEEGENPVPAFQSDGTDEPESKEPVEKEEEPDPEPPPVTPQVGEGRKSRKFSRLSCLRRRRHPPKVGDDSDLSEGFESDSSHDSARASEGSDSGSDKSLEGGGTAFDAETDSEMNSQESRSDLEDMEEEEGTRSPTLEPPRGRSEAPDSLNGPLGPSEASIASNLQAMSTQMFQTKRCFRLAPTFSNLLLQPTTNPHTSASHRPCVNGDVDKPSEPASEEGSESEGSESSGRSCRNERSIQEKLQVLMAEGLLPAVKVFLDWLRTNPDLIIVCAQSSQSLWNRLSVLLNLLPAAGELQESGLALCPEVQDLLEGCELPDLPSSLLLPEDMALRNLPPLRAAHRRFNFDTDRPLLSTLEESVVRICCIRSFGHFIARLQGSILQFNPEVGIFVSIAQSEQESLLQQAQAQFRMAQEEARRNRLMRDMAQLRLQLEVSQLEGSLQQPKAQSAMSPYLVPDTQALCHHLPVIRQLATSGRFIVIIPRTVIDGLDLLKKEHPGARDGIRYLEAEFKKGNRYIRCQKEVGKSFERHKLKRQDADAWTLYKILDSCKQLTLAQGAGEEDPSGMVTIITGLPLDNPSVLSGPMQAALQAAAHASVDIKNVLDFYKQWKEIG
inactive: [1] -0.078 | [2] 0.041 | [3] 0.026 | [4] -0.047 | [5] -0.024

SKA3 (UniProt Q8IX90)
Chain of UniProt Q8IX90 (Q8IX90 whole entry, looked up): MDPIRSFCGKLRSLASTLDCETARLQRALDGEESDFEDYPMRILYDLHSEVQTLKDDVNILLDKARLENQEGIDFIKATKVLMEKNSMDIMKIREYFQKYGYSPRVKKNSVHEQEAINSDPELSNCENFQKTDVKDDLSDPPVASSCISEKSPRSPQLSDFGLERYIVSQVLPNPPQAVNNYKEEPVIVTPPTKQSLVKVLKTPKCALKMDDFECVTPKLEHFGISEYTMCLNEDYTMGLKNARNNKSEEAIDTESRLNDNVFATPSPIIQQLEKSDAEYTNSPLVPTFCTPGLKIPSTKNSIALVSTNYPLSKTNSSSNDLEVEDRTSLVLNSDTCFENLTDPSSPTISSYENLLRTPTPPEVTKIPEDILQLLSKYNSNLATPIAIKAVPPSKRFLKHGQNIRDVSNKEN
inactive: [1] -0.008 | [2] -0.002 | [3] -0.009 | [4] -0.016 | [5] -0.02

SMG7 (UniProt Q92540)
Chain of UniProt Q92540 (Q92540 whole entry, looked up): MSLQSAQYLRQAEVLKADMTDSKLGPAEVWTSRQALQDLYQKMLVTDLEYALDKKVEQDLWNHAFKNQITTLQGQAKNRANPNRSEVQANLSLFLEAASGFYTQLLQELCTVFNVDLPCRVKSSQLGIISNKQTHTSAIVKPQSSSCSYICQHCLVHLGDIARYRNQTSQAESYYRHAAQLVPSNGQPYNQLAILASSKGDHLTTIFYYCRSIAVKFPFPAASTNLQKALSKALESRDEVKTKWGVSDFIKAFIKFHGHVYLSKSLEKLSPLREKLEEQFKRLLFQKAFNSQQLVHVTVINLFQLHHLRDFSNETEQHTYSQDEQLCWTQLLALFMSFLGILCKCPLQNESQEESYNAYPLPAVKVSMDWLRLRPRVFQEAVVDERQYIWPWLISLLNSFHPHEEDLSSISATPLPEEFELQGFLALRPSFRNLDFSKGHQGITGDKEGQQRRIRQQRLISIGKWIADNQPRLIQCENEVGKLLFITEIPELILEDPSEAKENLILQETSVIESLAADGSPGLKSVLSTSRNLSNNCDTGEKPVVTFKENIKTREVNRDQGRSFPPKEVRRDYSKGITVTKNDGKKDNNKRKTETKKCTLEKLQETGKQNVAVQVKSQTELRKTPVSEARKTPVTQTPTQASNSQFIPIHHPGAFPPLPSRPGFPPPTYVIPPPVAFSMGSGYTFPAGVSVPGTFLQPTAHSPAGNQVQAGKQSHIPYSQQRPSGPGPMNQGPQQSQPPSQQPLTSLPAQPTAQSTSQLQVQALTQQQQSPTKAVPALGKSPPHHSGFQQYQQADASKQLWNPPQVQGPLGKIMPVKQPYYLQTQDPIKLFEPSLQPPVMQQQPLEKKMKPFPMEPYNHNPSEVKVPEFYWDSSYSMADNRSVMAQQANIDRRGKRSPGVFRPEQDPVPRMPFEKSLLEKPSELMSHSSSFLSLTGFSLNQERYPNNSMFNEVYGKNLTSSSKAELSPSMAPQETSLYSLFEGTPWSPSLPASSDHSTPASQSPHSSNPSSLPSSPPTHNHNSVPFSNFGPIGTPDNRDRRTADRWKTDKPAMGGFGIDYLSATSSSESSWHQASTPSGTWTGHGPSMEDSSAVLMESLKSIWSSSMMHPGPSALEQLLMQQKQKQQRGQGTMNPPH
inactive: [1] 0.008 | [2] 0.019 | [3] 0.147 | [4] -0.014 | [5] 0.029

SMIM8 (UniProt Q96KF7)
Chain of UniProt Q96KF7 (Q96KF7 whole entry, looked up): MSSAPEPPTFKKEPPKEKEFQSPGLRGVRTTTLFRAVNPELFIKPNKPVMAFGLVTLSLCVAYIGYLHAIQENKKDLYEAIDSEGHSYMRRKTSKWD
inactive: [1] 0.061 | [2] 0.044 | [3] 0.004 | [4] 0.047 | [5] -0.157

TANGO6 (UniProt Q9C0B7)
Chain of UniProt Q9C0B7 (Q9C0B7 whole entry, looked up): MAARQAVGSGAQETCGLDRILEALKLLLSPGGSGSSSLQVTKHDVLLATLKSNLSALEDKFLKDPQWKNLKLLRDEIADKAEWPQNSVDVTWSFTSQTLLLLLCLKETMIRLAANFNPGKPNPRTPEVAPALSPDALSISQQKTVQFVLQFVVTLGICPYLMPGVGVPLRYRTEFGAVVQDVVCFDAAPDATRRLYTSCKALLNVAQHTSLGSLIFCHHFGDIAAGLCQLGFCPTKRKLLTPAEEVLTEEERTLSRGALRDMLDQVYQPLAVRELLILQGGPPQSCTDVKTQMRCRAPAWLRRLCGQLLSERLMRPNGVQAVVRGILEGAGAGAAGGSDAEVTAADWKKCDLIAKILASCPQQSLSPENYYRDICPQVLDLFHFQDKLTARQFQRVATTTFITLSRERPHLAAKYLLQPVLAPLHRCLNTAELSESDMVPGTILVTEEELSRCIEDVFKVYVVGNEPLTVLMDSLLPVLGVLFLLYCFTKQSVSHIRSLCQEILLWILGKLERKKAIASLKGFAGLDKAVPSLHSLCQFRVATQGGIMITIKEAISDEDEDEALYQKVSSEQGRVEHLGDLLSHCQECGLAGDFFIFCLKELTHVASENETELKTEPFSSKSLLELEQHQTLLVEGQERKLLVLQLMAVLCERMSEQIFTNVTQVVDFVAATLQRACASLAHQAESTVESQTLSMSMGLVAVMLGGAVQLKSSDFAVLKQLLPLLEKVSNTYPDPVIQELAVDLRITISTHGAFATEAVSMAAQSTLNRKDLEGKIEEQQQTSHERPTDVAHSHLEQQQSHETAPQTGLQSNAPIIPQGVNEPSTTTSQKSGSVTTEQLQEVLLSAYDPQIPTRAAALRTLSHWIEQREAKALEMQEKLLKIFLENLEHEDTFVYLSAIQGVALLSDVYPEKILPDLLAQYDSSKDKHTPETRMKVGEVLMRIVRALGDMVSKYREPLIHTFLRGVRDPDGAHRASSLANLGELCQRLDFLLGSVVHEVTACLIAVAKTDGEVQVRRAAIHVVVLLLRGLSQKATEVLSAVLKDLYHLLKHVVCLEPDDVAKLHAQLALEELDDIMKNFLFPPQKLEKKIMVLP
inactive: [1] 0.05 | [2] -0.021 | [3] -0.036 | [4] 0.043 | [5] -0.009

STK26 (UniProt Q9P289)
inactive: [1] -0.015 | [2] -0.015 | [3] 0.008 | [4] -0.015 | [5] 0.02

SMYD3 (UniProt Q9H7B4)
Chain of UniProt Q9H7B4 (Q9H7B4 whole entry, looked up): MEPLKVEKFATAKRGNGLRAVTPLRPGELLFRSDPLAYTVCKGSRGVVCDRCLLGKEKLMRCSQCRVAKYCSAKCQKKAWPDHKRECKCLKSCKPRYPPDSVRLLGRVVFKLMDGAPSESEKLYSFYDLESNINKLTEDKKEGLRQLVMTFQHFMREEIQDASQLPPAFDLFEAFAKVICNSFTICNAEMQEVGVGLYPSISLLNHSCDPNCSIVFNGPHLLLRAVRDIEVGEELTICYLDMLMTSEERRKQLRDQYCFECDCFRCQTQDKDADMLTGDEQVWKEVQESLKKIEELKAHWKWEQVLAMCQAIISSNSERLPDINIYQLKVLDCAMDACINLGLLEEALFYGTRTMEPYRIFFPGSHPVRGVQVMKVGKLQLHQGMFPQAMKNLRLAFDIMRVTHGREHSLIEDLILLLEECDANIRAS
inactive: [1] 0.028 | [2] 0.05 | [3] 0.035 | [4] -0.001

SYPL1 (UniProt Q16563)
Chain of UniProt Q16563 (Q16563 whole entry, looked up): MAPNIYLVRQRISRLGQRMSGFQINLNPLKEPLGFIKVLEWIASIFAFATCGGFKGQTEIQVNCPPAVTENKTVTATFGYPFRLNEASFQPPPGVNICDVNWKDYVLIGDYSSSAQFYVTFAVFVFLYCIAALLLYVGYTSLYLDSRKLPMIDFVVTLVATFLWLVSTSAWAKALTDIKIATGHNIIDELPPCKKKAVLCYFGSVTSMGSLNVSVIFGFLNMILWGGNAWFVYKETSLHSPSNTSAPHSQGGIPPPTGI
inactive: [1] -0.075 | [2] 0.003 | [3] -0.01 | [4] -0.041 | [5] -0.123

SRP54 (UniProt P61011)
Chain of UniProt P61011 (P61011 whole entry, looked up): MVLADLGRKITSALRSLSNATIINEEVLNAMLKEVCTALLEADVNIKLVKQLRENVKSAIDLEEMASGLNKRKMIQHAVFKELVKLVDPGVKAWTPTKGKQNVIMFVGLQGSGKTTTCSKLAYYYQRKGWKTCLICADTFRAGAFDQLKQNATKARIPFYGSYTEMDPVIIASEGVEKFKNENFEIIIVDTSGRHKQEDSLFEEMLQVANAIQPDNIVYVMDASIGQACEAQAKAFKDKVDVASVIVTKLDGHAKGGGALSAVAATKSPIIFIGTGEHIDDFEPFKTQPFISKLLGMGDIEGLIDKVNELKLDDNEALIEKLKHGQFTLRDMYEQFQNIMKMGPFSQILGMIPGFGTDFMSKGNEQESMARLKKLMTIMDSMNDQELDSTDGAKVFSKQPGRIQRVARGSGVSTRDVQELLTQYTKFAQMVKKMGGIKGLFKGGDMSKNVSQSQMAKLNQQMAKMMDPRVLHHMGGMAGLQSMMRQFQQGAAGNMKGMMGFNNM
inactive: [1] 0.023 | [2] 0.001 | [3] 0.03 | [4] 0.06 | [5] 0.049
